# The entries come from a sample that favours hits as a whole.
# FBPA Giardia inh: Giardia lamblia aldolase inhibition; A8B2U2; purified Giardia FBPA; Potency, µM (series often up to 59.6 µM), without a hit: at the highest dose activity, negative = inhibition, most hits filed as inhibitors; actives 0.71% (n = 290,000); AID 2451; also: potency is read from the fitted curve at half-maximal effect; % is scaled to controls: 0 for no effect and ±100 for the full control effect; nearly all actives have a fitted effect of over 55% in size
#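 40 nM FBPA preincubated 10 min at RT with compound (up to 57.5 uM final), then substrate plus GAPDH/TPI/NAD/arsenate coupling and diaphorase/resazurin added. Fluorescence read after 20 min at RT, 525/598 nm.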
# Cycloheximide cs: counter-screen hit for Shiga toxin inhibitors, cycloheximide | cell reporter, cycloheximide protein synthesis inhibition counterscreen | max response, % | actives 12% (n = 300,000); in the data active = max response mostly above about 13%, no sharp cut-off; inactive = mostly below about 14%; also: read at 38.3 µM for the half of the compounds with a filed dose; 0% is about no effect
# Tb PYK inh: T. brucei pyruvate kinase inhibition. Q57TT1. Potency, µM (highest dose often 76.8 µM), inactives show at the top dose activity, negative = inhibition, actives largely listed as inhibitors. AID 624173. actives 0.12% (n = 410,000). TbPYK enzyme, Kinase-Glo Plus ATP luminescence, 45 min; also: potency is read from the fitted curve at half-maximal effect; % is scaled to controls: 0 for no effect and ±100 for the full control effect; nearly all actives have a fitted effect of over 50% in size
#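 Enzyme and substrate buffer are dispensed first and compound is pin-transferred. ADP at 130 uM final then starts the reaction, which runs 45 min at room temperature. Detection reagent is added for 10 min before luminescence is imaged.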
# Shiga toxin inh: blocks Shiga toxin action in Vero cells | Vero cells, Shiga toxin protein synthesis inhibition reporter | inhibition, % at 38.7 µM | actives 9.2% (n = 290,000) | AID 2315; in the data active = inhibition mostly above about 28%, no sharp cut-off; inactive = mostly below about 43%; also: 0% is about no effect
# LmPK inh: LmPK (Leishmania mexicana) enzyme inhibition; purified LmPK, Kinase-Glo ATP luminescence, 1 h; Potency, µM (titrated, usually from 57.5 µM), without a hit: top-dose activity change, negative = inhibition, hits mostly inhibitors; actives 0.37% (n = 290,000); AID 1721; also: potency is read from the fitted curve at half-maximal effect; % is scaled to controls: 0 for no effect and ±100 for the full control effect
# Target sequence (Q27686 whole entry, looked up): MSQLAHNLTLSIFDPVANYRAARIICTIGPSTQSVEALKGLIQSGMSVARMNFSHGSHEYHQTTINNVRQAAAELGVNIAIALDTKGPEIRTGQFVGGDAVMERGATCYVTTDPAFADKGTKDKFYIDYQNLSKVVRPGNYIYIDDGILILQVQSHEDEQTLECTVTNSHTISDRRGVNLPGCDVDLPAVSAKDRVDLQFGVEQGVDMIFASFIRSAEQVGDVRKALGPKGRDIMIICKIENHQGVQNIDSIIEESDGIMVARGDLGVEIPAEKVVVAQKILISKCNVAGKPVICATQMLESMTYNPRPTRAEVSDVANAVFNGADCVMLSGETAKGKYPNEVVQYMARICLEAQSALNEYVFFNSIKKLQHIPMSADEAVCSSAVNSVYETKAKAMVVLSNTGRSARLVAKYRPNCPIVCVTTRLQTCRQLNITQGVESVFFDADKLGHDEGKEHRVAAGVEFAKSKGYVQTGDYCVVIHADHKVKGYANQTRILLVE
#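 ATP generated from ADP (0.1 mM) and PEP (0.5 mM) by 0.1 nM LmPK over 1 h at room temperature (pH 7.2 imidazole buffer) was detected by coupled luciferase luminescence. Values were normalized to uninhibited and no-enzyme wells.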
# Sm TGR block: inhibitors of Schistosoma mansoni thioredoxin glutathione reductase | purified TGR, DTNB reduction, TNB absorbance 405 nm | Potency, µM (top dose mostly 114 µM), inactives show at the highest dose activity change, negative = inhibition, hits mostly inhibitors | actives 3% (n = 360,000) | AID 485364; also: potency is read from the fitted curve at half-maximal effect; % is scaled to controls: 0 for no effect and ±100 for the full control effect; nearly all actives have a fitted effect of over 60% in size
#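 First, TGR (20 nM dispensed) and NADPH were mixed with compound. Second, a 15 min room-temperature incubation followed. Third, further NADPH and then DTNB were added to start the reaction. Finally, TNB absorbance was monitored kinetically.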
# * = called active by the depositor; u = inconclusive; x = no result shown; + = active, no number; [ ] = remark or other dose. Unless noted, calls follow the shape of the dose curve; as a rule, active = well fitted curve in the direction sought with a large enough effect; inconclusive = small, poorly fitted or top-dose-only effect, or another doubt; inactive = no such curve, though single readings can be large; an effect the other way counts as inactive or inconclusive.
SMILES,FBPA Giardia inh,Cycloheximide cs,Tb PYK inh,Shiga toxin inh,LmPK inh,Sm TGR block
COc1cccc(Cn2c(=O)cnc3cnc(Nc4ccccc4)nc32)c1,2.5%,x,x,x,x,x
Cc1ccc(N2CS(=O)(=O)/C(=C/N(C)C)C2=O)cc1,-0.5%,37.8*,-6.9%,77.3*,-19.9%,8.6%
C=C1c2cccc(O)c2C(O)=C2C(=O)[C@@]3(O)C(O)=C(C(N)=O)C(=O)[C@@H](N(C)C)[C@@H]3[C@@H](O)[C@H]12,u,x,-14.6%[33.2 µM],x,x,x
O=C(CCc1nnc(Cc2ccc3c(c2)OCO3)o1)NCc1nc2ccccc2s1,1.1%,1.7,-7.3%,0.5,4.3%,28.2µM*
S=C(Nc1ccc(Oc2ccccc2)cc1)NC1CCCC1,5.4%,10.8,-0.9%,3.2,1.1%,2.3%
COc1cccc(-c2nc(Cn3c(=O)cc(C)c4c(C)nn(-c5ccccc5)c43)c(C)o2)c1OC,x,x,1.1%,x,x,6.4%
Cc1nc2nc(C)c(NS(=O)(=O)c3ccc4c(c3)CCCC4)c(=O)n2[nH]1,-11.8%,-3.5,-4.1%,-5.7,1.4%,-3.2%
O=C(CSc1nnc(NC(=O)c2ccco2)s1)Nc1ccccc1F,20.1%,1.3,3.4%,11.1,-7.4%,18.6%
CC1CCN(C(=O)CSc2nc3ccccc3nc2Cc2ccccc2)CC1,x,x,-0.7%,x,x,0.8%
Cc1ccc(CCNC(=O)c2cc3cc(S(=O)(=O)N4CCCCC4)ccc3n2C)cc1,x,x,-7.8%,x,x,-1.8%
Cc1ccnc(NC(c2ccncc2)c2c(C)[nH]c3ccccc23)c1 (stereo not drawn),-5.4%,-4.5,-12.1%,-9.4,4.4%,2µM*
Cc1cc(SCC(=O)N/N=C/c2ccc(O)c(O)c2)nc2ccccc12,-25.8%,0.6,-4.9%,-2.3,13.0%,-39.5%
Cc1ccc(S(=O)(=O)Nc2ccc3c4c(cccc24)CC3)c(C)c1,x,x,0.3%,x,x,x
COc1ccc(-c2nnc(SCC(=O)N(C)Cc3ccccc3)o2)cc1OC,x,x,-5.2%,x,x,4.9%
COC(=O)NC(c1cccc(F)c1)[C@]1(C(C)=O)CCCC1=O (stereo partly drawn),-1.9%[12.9 µM],x,x,x,x,x
O=C(OCc1nc2ccccc2s1)c1ccc(Br)s1,x,24.6*,-5.5%,28.9,-4.7%,2.9%
O=C(C[n+]1ccccc1)Nc1ccccc1C(F)(F)F,-21.9%,8.7,1.7%,-5.9,-0.5%,18.0%
Cc1ccc(-n2c(=O)c3cccnc3n2CC(=O)Nc2cc(C)cc(C)c2)cc1,x,x,2.4%,x,x,-0.5%
COc1ccccc1-c1ccc(Nc2ccc(C(=O)N3CCOCC3)cc2)nn1,-1.3%,11.9,6.1%,19.6,-12.5%,-12.5%
CCC(C(=O)NC1CCCC1)N(C(=O)Cn1nnc(-c2ccc(C)o2)n1)C(C)(C)C (stereo not drawn),-2.1%,1.3,-17.5%,-8.1,2.0%,-35.9%
CCC(C)NC(=S)Nc1ccccc1 (stereo not drawn),-1.8%,10.3,3.3%,-3.3,2.4%,11.3%
COc1cc(OC)c(NC(=O)N2CCc3cc(S(=O)(=O)N4CCC(C)CC4)ccc32)cc1Cl,x,x,-4.3%,x,x,-7.2%
COC(=O)c1sc2cccc(F)c2c1S(=O)(=O)N1CCN(c2ccc(F)cc2)CC1,x,x,-4.9%,x,x,7.0%
CCOc1cc(/C=C2/N=C(c3ccc4c(c3)OCO4)OC2=O)ccc1OC(C)=O,x,x,-1.1%,x,x,-4.2%
COc1ccc(/C=N\NC(=O)C2COc3ccccc3O2)cc1O (stereo not drawn),3.1%,19.8*,1.3%,62.4*,0.5%,3.6%
SMILES,FBPA Giardia inh,Cycloheximide cs,Tb PYK inh,Shiga toxin inh,LmPK inh,Sm TGR block
CN(C)c1ccc(-c2nc3ccccn3c2Nc2ccc3c(c2)OCCO3)cc1,x,x,3.2%,x,x,-7.1%
Cc1cc(-c2ccccc2)nc2cc(C(=O)NCc3ccco3)nn12,-0.9%,10.2,-11.3%,8.0,19.6%,31.6µM*
CN(C)/C=C1\C(=O)N(c2ccc(Cl)cc2)CS1(=O)=O,4.0%,36.3*,-7.2%,85.9*,-18.1%,-16.1%
CCC(C(=O)N1CCN(c2ncccn2)CC1)c1ccccc1 (stereo not drawn),3.8%,26.1*,-26.0%,14.7,2.8%,2.9%
Fc1ccc(-c2nnc(CSc3nnc4ccccn34)o2)cc1,3.8%,39.6*,8.0%,22.3,-2.7%,-10.5%
c1ccc2c(c1)ccc1nnc(-c3ccc4c(c3)OCO4)n12,-11.7%,12.2*,-0.2%,+,0.4%,-0.1%
N/C(=N\OC(=O)COc1ccc(Br)cc1Cl)c1ccncc1,6.7%,88.3*,-11.4%,120.9*,-1.5%,-9.9%
Fc1cccc(/C=N/NC(=S)Nc2ccccc2Cl)c1,-12.1%,35.6*,-6.6%,31.0,-0.4%,-15.9%
O=C(COc1cccnc1[N+](=O)[O-])c1c[nH]c2ccccc12,-7.1%,19.5*,-2.4%,26.4,-0.1%,-28.1%
COc1ccc(NC(=O)c2cnn(-c3ccccc3)c2C)cc1,3.6%,36.0*,-23.3%,x,-20.1%,1.4%
CC(=O)N1CCc2cc(C(=O)CN3CCN(C(=O)c4ccco4)CC3)ccc21,-29.2%,-0.8,-10.5%,10.7,6.0%,14.1µM*
C/C(=N\NC(=O)c1ccn(C)n1)c1cccc(NC(=O)c2ccc(C)s2)c1,-5.8%,31.9*,2.1%,77.1*,0.4%,6.6%
O=C1CCCC(=O)C1CS(=O)(=O)c1ccccc1,u,0.8,u,-8.2,6.7%,2.24µM*
Cc1ccc(-c2nc(CS(=O)(=O)CC(=O)N3CCc4ccccc4C3)c(C)o2)cc1,-11.2%,-2.2,-5.3%,1.3,-6.6%,25.1µM*
Cc1ccc(Cl)cc1-n1c(=O)c2sc3ccccc3c2n(CC(=O)NC2CCCCC2)c1=O,x,x,-4.0%,x,x,0.2%
COc1ccc(-c2ccc(C(C)=O)cc2)cc1C1C2C=CCC(C)C2C(=O)N1Cc1ccccc1 (stereo not drawn),-5.3%,6.3,x,-6.0,x,x
COCCCNC(=O)CN1C(=O)COc2ccc(S(=O)(=O)N3CCCC3)cc21,x,x,1.0%,x,x,-7.1%
O=C(COC(=O)c1cccc2c1C(=O)c1ccccc1C2=O)NC1CCCCC1,-24.6%,-7.0,-1.1%,-10.7,0.2%,-18.5%
Nc1ccc(C(=O)OCc2nc3ccccc3s2)cc1,1.9%,56.2*,2.5%,87.1*,6.5%,7.2%
Cc1noc(C)c1CSCC(=O)Nc1nc2ccc(F)cc2s1,x,x,1.8%,x,x,-5.7%
c1ccc(CSc2ncn(-c3ccccc3)n2)cc1,-5.3%,45.8*,1.3%,105.2*,-3.8%,3.6%
Cc1cn2c(=O)c(C(=O)N3CCN(c4ccccc4F)CC3)cnc2s1,x,x,0.6%,x,x,-3.2%
O=C1C=C(NC2=CC3OC(c4ccccc4)OCC3OC2=O)CCC1 (stereo not drawn),5.2%,27.0*,-17.8%,35.3*,-2.9%,25.1µM*
CCCCCCOc1ccc(C(=N)N(CCCC)CCCC)c2ccccc12,x,x,-6.0%,x,x,x
Cc1cc(C(=O)Nc2nc3c(C)cccc3s2)c(C)o1,13.9%,18.7*,0.4%,11.4,-0.2%,0.0%
